Rows were chosen to be rich in hits. Some 9% of all compounds tested hit in one or more screens of this group.
PLK1 PBD inh – blocks phosphopeptide binding to human PLK1 polo-box domain; P53350; Plk1 PBD binding of FITC phosphopeptide, fluorescence polarization; Potency, µM, without a hit: max response, negative = inhibition, actives largely listed as inhibitors; actives 2.8% (n = 360,000); further: series mostly up to about 57 µM; on the % scale 0 is the no-effect control and ±100 the full control effect; nearly all actives have a fitted effect of over 65% in size
G9a inh – inhibitors of human histone lysine methyltransferase G9a. actives 8.8% (n = 350,000). Potency, µM (series often up to 102 µM), inactives show at the top dose activity, negative = inhibition, actives largely listed as inhibitors. Q96KQ7. G9a H3K9 monomethylation, AlphaScreen, 2 h; further: on the % scale 0 is the no-effect control and ±100 the full control effect; nearly all actives have a fitted effect of over 75% in size
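Readings reflect AlphaScreen signal from monomethyl-H3K9 antibody detection. HMT at 20 nM; substrate b-H3K9 500 nM; cofactor SAM 20 uM; 2 h RT reaction; compounds tested as titrations in qHTS with 15 min preincubation.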
BAZ2B inh – blocks human BAZ2B. AlphaScreen BAZ2B-H3K14Ac peptide displacement. Potency, µM (series often up to 114 µM), for inactives: at the highest dose activity change, negative = inhibition, hits mostly inhibitors. Q9UIF8. actives 4.4% (n = 360,000); further: on the % scale 0 is the no-effect control and ±100 the full control effect; nearly all actives have a fitted effect of over 60% in size
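AlphaScreen displacement: compounds (up to 110uM) incubated 30 min at room temperature with a preformed 50 nM BAZ2B/50 nM biotinylated H3K14Ac peptide complex in PBS pH 7.4 with Tween-20. Donor and acceptor beads at 10 ug/mL final added, 20 min light-protected before reading.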
12-LOX inh – inhibitors of human 12S-lipoxygenase ALOX12 | P18054 | purified 12hLO, xylenol orange hydroperoxide absorbance | Potency, µM (titrated, usually from 108 µM), for the others: at the top dose activity change, negative = inhibition, actives largely listed as inhibitors | actives 1.1% (n = 580,000) | AID 1671190; further: on the % scale 0 is the no-effect control and ±100 the full control effect
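Purified human 12hLO at 150 nM in 25 mM Hepes, 0.01% Triton X-100, pH 7.0, preincubated 15 min at room temperature with compound. Reaction started with 40 uM arachidonic acid, 30 min at room temperature. Hydroperoxide measured by Fe-xylenol orange, 573/405 nm absorbance ratio.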
HP1b chromo inh – HP1-beta chromodomain-methylated histone interaction inhibition; P83916; AlphaScreen HP1-beta / biotin-H3K9me3 peptide binding; Potency, µM (doses to about 114 µM), inactives show at the top dose activity change, negative = inhibition, actives largely listed as inhibitors; actives 0.56% (n = 390,000); AID 540317; further: nearly all actives have a fitted effect of over 70% in size
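HP1-beta protein (50 nM final) preincubated 30 min at room temperature with biotinylated H3(1-18)K9me3 peptide (50 nM) in PBS pH 7.4, 0.01% Tween-20, then compound added for 30 min. AlphaScreen streptavidin donor/nickel chelate acceptor beads (10 ug/mL final), 30 min dark, luminescence read.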
JMJD2A Tudor inh – inhibitors of human JMJD2A Tudor domain; actives 4.4% (n = 390,000); AlphaScreen JMJD2A-Tudor / H3K4me3 peptide binding; Potency, µM (titrated, usually from 114 µM), inactives show at the top dose activity change, negative = inhibition, most hits filed as inhibitors; O75164; further: on the % scale 0 is the no-effect control and ±100 the full control effect; nearly all actives have a fitted effect of over 50% in size
Numbers without * were called inactive; ? = inconclusive; . = no result shown; [ ] = dose if it differs, or a comment. The call rests on the fitted dose curve; in most records, active means well fitted curve in the direction sought with a large enough effect; inconclusive means small, poorly fitted or top-dose-only effect, or another doubt; inactive means no such curve, though single readings can be large; an effect the other way counts as inactive or inconclusive. Potency means the concentration at half of the fitted maximal effect.

SMILES | PLK1 PBD inh | G9a inh | BAZ2B inh | 12-LOX inh | HP1b chromo inh | JMJD2A Tudor inh
Cc1ccc2cc(CCl)c(Cl)nc2c1C | . | . | . | 4.47µM* | . | .
CCc1nc2ccc(C(=O)N(C)CC(=O)Nc3ccc(Cl)c(C(F)(F)F)c3)cc2nc1CC | -2.7% | 0.1%[0.501 µM] | ? | . | 15.6% | -20.7%
COc1ccc(-n2c(=O)c(-c3cn(C)c4ccccc34)nc3cnc(N4CCNCC4)nc32)cc1 | . | -5.2%[0.501 µM] | . | ? | . | .
CC1=CC(C)(C)n2c(O)c(N=N)c3c(C)c(C)cc1c32 | -11.2% | -9.6%[12.7 µM] | 35.5µM* | 5.8% | ? | ?
CN(Cc1ccc(N(C)C)cc1)C(=O)c1cc2ccccc2o1 | -8.5% | 39.8µM* | 31.6µM* | ? | ? | 50.1µM*
O=S(=O)(NC1CC2CCC1C2)c1ccc(Br)s1 (stereo not drawn) | 3.36µM* | 6.1%[59 µM] | 16.4% | ? | -6.8% | -30.8%[11.4 µM]
Cc1ccc(-c2ccccc2NC(=O)C2C3C=CC(C3)C2C(=O)O)o1 (stereo not drawn) | -0.6% | ? | 56.2µM* | 13.0% | -6.5% | -30.5%
CC(C)NCC1(COc2ccccc2)C[C@@H](O)[C@@H](O)C1 (stereo partly drawn) | . | . | . | 12.3%[176 µM] | . | .
CS(=O)(=O)Nc1ccccc1C(=O)O | -2.5% | -26.3%[12.7 µM] | -4.6% | -2.5% | 7.9% | -25.4%
CCn1c(=S)sc2nc(C)sc21 | 21.2µM* | . | . | ? | -33.3% | -26.2%
Cc1ccc2c(c1)c1c3n2CCN(CC(O)CNC(C)C)C3CCC1 (stereo not drawn) | -5.0% | ? | ? | ? | 0.0% | ?
COc1cc(CNc2ccccc2SC)cc(OC)c1OC | -11.6% | 11.2µM* | -33.0% | 44.7µM* | 12.9% | ?
COc1ccc(S(=O)(=O)N2CCN(C(=S)NCCc3ccccc3)CC2)cc1 | 4.3% | -6.2%[12.7 µM] | -21.0% | ? | 27.5% | -16.1%
COC(=O)c1cccc(CSc2nnc(-c3ccco3)n2-c2ccccc2)c1 | -1.6% | -32.8%[12.7 µM] | -31.4% | -13.6% | 2.5% | -24.7%
O=C(/C=C/c1ccc([N+](=O)[O-])cc1)/C=C/c1ccco1 | . | 10µM* | 28.2µM* | 17.8µM* | . | .
Cc1cc(C(=O)Nc2cccc3c2O[C@H](CN(C)CC2CC2)[C@@H](C)CN([C@H](C)CO)C3=O)n(C)n1 | -3.5% | . | . | -2.9% | 49.1% | -7.8%
O=C(Nc1cccc([N+](=O)[O-])c1)NC1CCCCCCC1 | 1.7% | ? | -29.3% | -1.0% | 5.5% | -28.1%
Cc1ccsc1C1CC(=O)Nc2ccccc2S1 (stereo not drawn) | -5.5% | -4.6% | -24.2% | 492.1% | 31.2% | -14.8%
CCOc1ccc(N=C2NN=C(c3cc(C)n(CC4CCCO4)c3C)CS2)cc1 (stereo not drawn) | -23.4% | 15.8µM* | 70.8µM* | 39.8µM* | ? | ?
Cc1ccc(C(C)(c2ccc(N)cc2)c2ccc(N)cc2)cc1 | -8.9% | . | . | 0.0% | ? | 50.1µM*
CC(C)CN(CC(C)C)S(=O)(=O)N1CCC(C(=O)NCc2cccs2)CC1 | -9.8% | 28.6%[0.501 µM] | -8.9% | 9.9% | 14.9% | -0.6%
CCOC(=O)c1ccc(NC(=S)NNC(=O)COC)cc1 | -12.4% | ? | 43.7% | 20.8% | 13.1% | -4.8%

Screens: PubChem, National Center for Advancing Translational Sciences (NCATS)
